{"source": "paper PMC12820563", "about": "“FoxP3 forms a head-to-head dimer in vivo and stabilizes its multimerization on adjacent microsatellites”", "note": "Over roughly 16,000 sequences, “rpm ratio (pull-down/input)” has its median near 0.94; the highest 2% begin near 1.7. What follows is part of a selection rich in the highest values, with near analogues and random picks from the rest.", "data": [{"target": "T1, MBP-FoxP1dN (Mus musculus, UniProt P58462 326-579)", "T1 sequence": "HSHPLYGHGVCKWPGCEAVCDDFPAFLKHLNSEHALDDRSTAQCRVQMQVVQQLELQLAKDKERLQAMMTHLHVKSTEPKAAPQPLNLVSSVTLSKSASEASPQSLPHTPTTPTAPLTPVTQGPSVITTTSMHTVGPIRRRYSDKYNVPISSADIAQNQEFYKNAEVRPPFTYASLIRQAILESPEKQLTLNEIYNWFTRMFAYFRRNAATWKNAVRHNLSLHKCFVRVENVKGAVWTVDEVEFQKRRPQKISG", "test": "PD-seq (MBP pull-down with sequencing); 20 mM Tris-HCl pH 7.5, 100 mM NaCl, 1.5 mM MgCl2, 0.4 uM protein, 0.1 uM dsDNA library, 30 min, room temperature, amylose pull-down; high values mean tight binding", "settings": "protein: recombinant; tags: His6-MBP; chain copies: 2; dsDNA, one strand shown", "procedure,_shortened": "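E. coli-expressed mouse FoxP3 or FoxP1 fragment, N-terminus removed and tagged with His6-MBP, was used at 0.4 µM against 0.1 µM of a Klenow-filled degenerate double-stranded DNA library. After 30 min at room temperature in Tris pH 7.5 buffer with NaCl and MgCl2, complexes were pulled down on amylose resin and washed three times. Binding is pull-down over input reads-per-million enrichment from pooled replicates of the proteinase K-released, PCR-barcoded, Illumina-sequenced DNA.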", "values": [{"sequence": "GATGATTGTTCTCCCAGCTGATGAATTATTTCTTTCGAGTAAACAAATTTTCCTAATCTTTCTGTTCAAGCGCCATCTAC", "binding signal": "1.17 RPM ratio (pull-down/input)"}, {"sequence": "GATGATTGTTCTCCCAGCTGATGAATTTTATGTCTCGAGTAAACAAATTTTCCTAATCTTTCTGTTCAAGCGCCATCTAC", "binding signal": "0.899 RPM ratio (pull-down/input)"}, {"sequence": "GATGATTGTTCTCCCAGCTGATGAATTCGGCTCCTCGAGTAAACAAATTTTCCTAATCTTTCTGTTCAAGCGCCATCTAC", "binding signal": "0.747 RPM ratio (pull-down/input)"}, {"sequence": "GATGATTGTTCTCCCAGCTGATGAATTTTGGTTATCGAGTAAACAAATTTTCCTAATCTTTCTGTTCAAGCGCCATCTAC", "binding signal": "1.17 RPM ratio (pull-down/input)"}, {"sequence": "GATGATTGTTCTCCCAGCTGATGAATTGAGGCTGTCGAGTAAACAAATTTTCCTAATCTTTCTGTTCAAGCGCCATCTAC", "binding signal": "0.891 RPM ratio (pull-down/input)"}, {"sequence": "GATGATTGTTCTCCCAGCTGATGAATTTTTTAGATCGAGTAAACAAATTTTCCTAATCTTTCTGTTCAAGCGCCATCTAC", "binding signal": "0.923 RPM ratio (pull-down/input)"}, {"sequence": "GATGATTGTTCTCCCAGCTGATGAATTTATTGACTCGAGTAAACAAATTTTCCTAATCTTTCTGTTCAAGCGCCATCTAC", "binding signal": "1.85 RPM ratio (pull-down/input)"}, {"sequence": "GATGATTGTTCTCCCAGCTGATGAATTAGACCTTTCGAGTAAACAAATTTTCCTAATCTTTCTGTTCAAGCGCCATCTAC", "binding signal": "0.881 RPM ratio (pull-down/input)"}, {"sequence": "GATGATTGTTCTCCCAGCTGATGAATTCTTTATGTCGAGTAAACAAATTTTCCTAATCTTTCTGTTCAAGCGCCATCTAC", "binding signal": "1.04 RPM ratio (pull-down/input)"}, {"sequence": "GATGATTGTTCTCCCAGCTGATGAATTGTTGTGATCGAGTAAACAAATTTTCCTAATCTTTCTGTTCAAGCGCCATCTAC", "binding signal": "2.32 RPM ratio (pull-down/input)"}, {"sequence": "GATGATTGTTCTCCCAGCTGATGAATTTACCGAATCGAGTAAACAAATTTTCCTAATCTTTCTGTTCAAGCGCCATCTAC", "binding signal": "1.37 RPM ratio (pull-down/input)"}, {"sequence": "GATGATTGTTCTCCCAGCTGATGAATTATTGAAATCGAGTAAACAAATTTTCCTAATCTTTCTGTTCAAGCGCCATCTAC", "binding signal": "1.23 RPM ratio (pull-down/input)"}, {"sequence": "GATGATTGTTCTCCCAGCTGATGAATTTATGTTGTCGAGTAAACAAATTTTCCTAATCTTTCTGTTCAAGCGCCATCTAC", "binding signal": "2.86 RPM ratio (pull-down/input)"}, {"sequence": "GATGATTGTTCTCCCAGCTGATGAATTGGGGCACTCGAGTAAACAAATTTTCCTAATCTTTCTGTTCAAGCGCCATCTAC", "binding signal": "0.856 RPM ratio (pull-down/input)"}, {"sequence": "GATGATTGTTCTCCCAGCTGATGAATTATTTGCTTCGAGTAAACAAATTTTCCTAATCTTTCTGTTCAAGCGCCATCTAC", "binding signal": "1.56 RPM ratio (pull-down/input)"}, {"sequence": "GATGATTGTTCTCCCAGCTGATGAATTAATCGCGTCGAGTAAACAAATTTTCCTAATCTTTCTGTTCAAGCGCCATCTAC", "binding signal": "1.01 RPM ratio (pull-down/input)"}, {"sequence": "GATGATTGTTCTCCCAGCTGATGAATTGTATTTGTCGAGTAAACAAATTTTCCTAATCTTTCTGTTCAAGCGCCATCTAC", "binding signal": "2.5 RPM ratio (pull-down/input)"}, {"sequence": "GATGATTGTTCTCCCAGCTGATGAATTATGATTCTCGAGTAAACAAATTTTCCTAATCTTTCTGTTCAAGCGCCATCTAC", "binding signal": "0.982 RPM ratio (pull-down/input)"}, {"sequence": "GATGATTGTTCTCCCAGCTGATGAATTCGAAGGATCGAGTAAACAAATTTTCCTAATCTTTCTGTTCAAGCGCCATCTAC", "binding signal": "0.845 RPM ratio (pull-down/input)"}, {"sequence": "GATGATTGTTCTCCCAGCTGATGAATTTGTATTTTCGAGTAAACAAATTTTCCTAATCTTTCTGTTCAAGCGCCATCTAC", "binding signal": "2.62 RPM ratio (pull-down/input)"}, {"sequence": "GATGATTGTTCTCCCAGCTGATGAATTGTCATCATCGAGTAAACAAATTTTCCTAATCTTTCTGTTCAAGCGCCATCTAC", "binding signal": "1.34 RPM ratio (pull-down/input)"}, {"sequence": "GATGATTGTTCTCCCAGCTGATGAATTATTGCTTTCGAGTAAACAAATTTTCCTAATCTTTCTGTTCAAGCGCCATCTAC", "binding signal": "1.74 RPM ratio (pull-down/input)"}, {"sequence": "GATGATTGTTCTCCCAGCTGATGAATTTGCATTATCGAGTAAACAAATTTTCCTAATCTTTCTGTTCAAGCGCCATCTAC", "binding signal": "1.49 RPM ratio (pull-down/input)"}, {"sequence": "GATGATTGTTCTCCCAGCTGATGAATTAGAAACTTCGAGTAAACAAATTTTCCTAATCTTTCTGTTCAAGCGCCATCTAC", "binding signal": "0.892 RPM ratio (pull-down/input)"}, {"sequence": "GATGATTGTTCTCCCAGCTGATGAATTCTGTATATCGAGTAAACAAATTTTCCTAATCTTTCTGTTCAAGCGCCATCTAC", "binding signal": "1.67 RPM ratio (pull-down/input)"}, {"sequence": "GATGATTGTTCTCCCAGCTGATGAATTTTAGTTATCGAGTAAACAAATTTTCCTAATCTTTCTGTTCAAGCGCCATCTAC", "binding signal": "1.18 RPM ratio (pull-down/input)"}, {"sequence": "GATGATTGTTCTCCCAGCTGATGAATTTACTTTATCGAGTAAACAAATTTTCCTAATCTTTCTGTTCAAGCGCCATCTAC", "binding signal": "1.46 RPM ratio (pull-down/input)"}, {"sequence": "GATGATTGTTCTCCCAGCTGATGAATTAGCAGGATCGAGTAAACAAATTTTCCTAATCTTTCTGTTCAAGCGCCATCTAC", "binding signal": "0.814 RPM ratio (pull-down/input)"}, {"sequence": "GATGATTGTTCTCCCAGCTGATGAATTGGGTCCTTCGAGTAAACAAATTTTCCTAATCTTTCTGTTCAAGCGCCATCTAC", "binding signal": "0.85 RPM ratio (pull-down/input)"}, {"sequence": "GATGATTGTTCTCCCAGCTGATGAATTACTACTGTCGAGTAAACAAATTTTCCTAATCTTTCTGTTCAAGCGCCATCTAC", "binding signal": "1.23 RPM ratio (pull-down/input)"}, {"sequence": "GATGATTGTTCTCCCAGCTGATGAATTCATTCGGTCGAGTAAACAAATTTTCCTAATCTTTCTGTTCAAGCGCCATCTAC", "binding signal": "0.807 RPM ratio (pull-down/input)"}, {"sequence": "GATGATTGTTCTCCCAGCTGATGAATTCTTTTTATCGAGTAAACAAATTTTCCTAATCTTTCTGTTCAAGCGCCATCTAC", "binding signal": "1 RPM ratio (pull-down/input)"}, {"sequence": "GATGATTGTTCTCCCAGCTGATGAATTCCAAGGATCGAGTAAACAAATTTTCCTAATCTTTCTGTTCAAGCGCCATCTAC", "binding signal": "0.795 RPM ratio (pull-down/input)"}, {"sequence": "GATGATTGTTCTCCCAGCTGATGAATTCGCCCGTTCGAGTAAACAAATTTTCCTAATCTTTCTGTTCAAGCGCCATCTAC", "binding signal": "0.826 RPM ratio (pull-down/input)"}, {"sequence": "GATGATTGTTCTCCCAGCTGATGAATTAGACTTCTCGAGTAAACAAATTTTCCTAATCTTTCTGTTCAAGCGCCATCTAC", "binding signal": "0.789 RPM ratio (pull-down/input)"}, {"sequence": "GATGATTGTTCTCCCAGCTGATGAATTGTTTAGATCGAGTAAACAAATTTTCCTAATCTTTCTGTTCAAGCGCCATCTAC", "binding signal": "2.19 RPM ratio (pull-down/input)"}, {"sequence": "GATGATTGTTCTCCCAGCTGATGAATTATTGAGCTCGAGTAAACAAATTTTCCTAATCTTTCTGTTCAAGCGCCATCTAC", "binding signal": "0.941 RPM ratio (pull-down/input)"}, {"sequence": "GATGATTGTTCTCCCAGCTGATGAATTGTTTTATTCGAGTAAACAAATTTTCCTAATCTTTCTGTTCAAGCGCCATCTAC", "binding signal": "1.6 RPM ratio (pull-down/input)"}, {"sequence": "GATGATTGTTCTCCCAGCTGATGAATTGATTTATTCGAGTAAACAAATTTTCCTAATCTTTCTGTTCAAGCGCCATCTAC", "binding signal": "1.27 RPM ratio (pull-down/input)"}, {"sequence": "GATGATTGTTCTCCCAGCTGATGAATTTATTATCTCGAGTAAACAAATTTTCCTAATCTTTCTGTTCAAGCGCCATCTAC", "binding signal": "1.41 RPM ratio (pull-down/input)"}, {"sequence": "GATGATTGTTCTCCCAGCTGATGAATTAAGATGATCGAGTAAACAAATTTTCCTAATCTTTCTGTTCAAGCGCCATCTAC", "binding signal": "0.992 RPM ratio (pull-down/input)"}, {"sequence": "GATGATTGTTCTCCCAGCTGATGAATTCTTCATCTCGAGTAAACAAATTTTCCTAATCTTTCTGTTCAAGCGCCATCTAC", "binding signal": "0.813 RPM ratio (pull-down/input)"}, {"sequence": "GATGATTGTTCTCCCAGCTGATGAATTATGGCGATCGAGTAAACAAATTTTCCTAATCTTTCTGTTCAAGCGCCATCTAC", "binding signal": "0.99 RPM ratio (pull-down/input)"}, {"sequence": "GATGATTGTTCTCCCAGCTGATGAATTTCTCTATTCGAGTAAACAAATTTTCCTAATCTTTCTGTTCAAGCGCCATCTAC", "binding signal": "0.936 RPM ratio (pull-down/input)"}, {"sequence": "GATGATTGTTCTCCCAGCTGATGAATTCTCACAGTCGAGTAAACAAATTTTCCTAATCTTTCTGTTCAAGCGCCATCTAC", "binding signal": "0.875 RPM ratio (pull-down/input)"}, {"sequence": "GATGATTGTTCTCCCAGCTGATGAATTTGACTATTCGAGTAAACAAATTTTCCTAATCTTTCTGTTCAAGCGCCATCTAC", "binding signal": "0.903 RPM ratio (pull-down/input)"}]}]}
